Source: publication PMC5540273 (PLoS ONE, 2017)

Legend:
Details in all cases: concentration: 1 μM, replicates: in singlicate; n = 1
ADCK4 = test system: ADCK4
AKT1 = test system: AKT1
AKT2 = test system: AKT2
AKT3 = test system: AKT3
ALK = test system: ALK
AMPK-alpha1 = test system: T1, AMPK-alpha1
T1 construct: gene PRKAA1

AMPK-alpha2 = test system: T2, AMPK-alpha2
T2 construct: gene PRKAA2

ANKK1 = test system: ANKK1
ARK5 = test system: T3, ARK5
T3 construct: gene NUAK1

ASK1 = test system: T4, ASK1
T4 construct: gene MAP3K5

ASK2 = test system: T5, ASK2
T5 construct: gene MAP3K6

AURKA = test system: AURKA
AURKB = test system: AURKB
AURKC = test system: AURKC
AXL = test system: AXL
BIKE = test system: T6, BIKE
T6 construct: gene BMP2K

BLK = test system: BLK
BMPR1A = test system: BMPR1A
BMPR1B = test system: BMPR1B
BMPR2 = test system: BMPR2
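Also: KINOMEscan kinase panel screen.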

Row | SMILES | %Inh (ADCK4) | %Inh (AKT1) | %Inh (AKT2) | %Inh (AKT3) | %Inh (ALK) | %Inh (AMPK-alpha1) | %Inh (AMPK-alpha2) | %Inh (ANKK1) | %Inh (ARK5) | %Inh (ASK1) | %Inh (ASK2) | %Inh (AURKA) | %Inh (AURKB) | %Inh (AURKC) | %Inh (AXL) | %Inh (BIKE) | %Inh (BLK) | %Inh (BMPR1A) | %Inh (BMPR1B) | %Inh (BMPR2)
1 | CC(=O)Nc1nc2cnc(Nc3cc(NC(=O)c4cccc(C5(C#N)CC5)c4Cl)ccc3C)nc2s1 | 0% | 7% | 13% | 0% | 0% | 7% | 21% | 0% | 2% | 0% | 0% | 0% | 26% | 0% | 0% | 0% | 45% | 0% | 0% | 2%
2 | COC(=O)Nc1nc2cc(Oc3ccc(NC(=O)Nc4cc(C(F)(F)F)ccc4F)cn3)ccc2[nH]1.Cl.Cl [GW681170] | 19% | 0% | 0% | 0% | 6% | 19% | 23% | 8% | 0% | 10% | 0% | 78% | 40% | 52% | 98.3% | 1% | 31% | 0% | 0% | 10%
3 | CN(C)Cc1ccc(-c2ccc3c(Nc4ccc(Oc5ccccn5)cc4)ccnc3c2)o1 [GW567148] | 0% | 0% | 0% | 0% | 22% | 8% | 0% | 0% | 18% | 0% | 0% | 0% | 81% | 51% | 2% | 17% | 91.5% | 0% | 0% | 28%
4 | COc1ccc(CNC(=O)NC2CCN(c3ccnc(Nc4ccc(F)cc4)n3)CC2)cc1 [GSK1379788] | 49% | 0% | 0% | 0% | 20% | 0% | 0% | 0% | 5% | 0% | 0% | 34% | 26% | 5% | 0% | 0% | 3% | 0% | 0% | 5%
5 | CC(=O)N1CCN(c2ccc(Nc3nccc(-c4sc(C(C)C)nc4-c4cccc(NS(=O)(=O)c5cccc(Cl)c5)c4)n3)cn2)CC1 [GSK1660437] | 72% | 0% | 5% | 0% | 7% | 48% | 75% | 7% | 0% | 0% | 2% | 0% | 0% | 10% | 68% | 24% | 91.4% | 0% | 97.1% | 0%
6 | Nc1ncc(-c2ccc3nccc(-c4ccncc4)c3c2)cc1S(=O)(=O)N1CCOCC1 [GSK1627798] | 24% | 0% | 12% | 0% | 30% | 0% | 0% | 5% | 0% | 0% | 0% | 0% | 0% | 6% | 36% | 24% | 100% | 0% | 0% | 0%
7 | CC(C)c1nc(-c2cccc(NS(=O)(=O)c3c(F)cccc3F)c2F)c(-c2ccnc(Nc3ccc(N4CCOCC4)nc3)n2)s1 [GSK2008607] | 100% | 0% | 0% | 0% | 28% | 97% | 98.8% | 29% | 0% | 0% | 3% | 93.6% | 91.8% | 53% | 97.5% | 24% | 99.7% | 53% | 98.5% | 0%
8 | Cc1ccc(C(=O)Nc2ccc(Nc3ccnc4cc(-c5nccs5)ccc34)cc2O)cc1.Cl [GW494702] | 34% | 12% | 6% | 0% | 0% | 20% | 0% | 21% | 14% | 9% | 0% | 100% | 91.3% | 61% | 9% | 9% | 97% | 0% | 0% | 12%
9 | Cn1cc(-c2ccc3c(c2)CCN3C(=O)Cc2cccc(Cl)c2)c2c(N)ncnc21 [GSK2606590] | 1% | 0% | 10% | 0% | 30% | 4% | 20% | 0% | 13% | 9% | 19% | 23% | 89% | 65% | 96.3% | 18% | 69% | 0% | 0% | 4%
